Many of the other results were omitted from the sample, so hits are more common in it than they were.
VACV E9 pol inh: blocks vaccinia virus processive DNA synthesis; in vitro processive DNA synthesis, absorbance read-out; hits give low values; normalized absorbance, % (concentration not given with the values); 46,000 tested, 0.94% active; AID 493162; in the data active = normalized absorbance mostly below about 85%, no sharp cut-off; inactive = mostly above about 86%
Numbers without * were called inactive.

SMILES | VACV E9 pol inh
CN(C)C(=O)n1nc2c3c(cccc31)C(=O)c1ccccc1-2 | 69
Cc1cc(C)c2c(CC(=O)Nc3sc4c(c3C(=O)NCC3CCCO3)CCC4)coc2c1 (centres undefined) | 101
Cc1ccc(NC(=O)C2(NC(=O)c3ccc(-n4cnnn4)cc3)CCCCC2)cc1 | 100
CCOc1ccc2nc(NC(=O)c3ccc(C(C)(C)C)cc3)sc2c1 | 106
CC(C(=O)c1ccccc1)[n+]1ccc2ccccc2c1 (centres undefined) | 97
Cc1ccccc1COc1ccc2oc(-c3ccccc3)c(C(=O)O)c2c1 | 87*
CCOc1ccc2cc(Br)ccc2c1 | 103
O=C(OCC(=O)N1CCCCC1)c1ccccc1I | 92
COc1ccc2nc(SC(=O)c3ccccc3)nc(C)c2c1 | 100
COc1ccc2cc3cc(C(=O)NCCCN4CCCCCC4)oc3nc2c1 | 63*
CC(C)C(=O)Nc1nnc(-c2ccc(Cl)cc2)s1 | 100
Cc1cccc(Nc2cc(C)nc3ccccc23)c1 | 77*
CS(=O)(=O)N1CCN=C1SCc1cccc2ccccc12 | 51*
COc1ccc(-c2n[nH]c(C(F)(F)F)c2-c2cnn(-c3ccccc3)c2)c(O)c1C | 94
O=C(O)CCC1CCCCCCCCCCC1 | 74*
Cc1cc2cc(CNC(=O)C3CCCC3)ccc2[nH]1 | 100
O=C(Cc1ccccc1)N1CCN=C1SCc1ccccc1 | 103
Cn1c(=O)c(C(=O)/C=C/C=C/c2ccccc2)c(O)c2ccccc21 | 101
C[n+]1c(/C=C/Nc2ccccc2)sc2ccccc21 | 75*
O=C1Nc2ccccc2O/C1=C\c1ccccc1 | 106
O=C1c2ccccc2-c2onc3c(Br)cc(N4CCCCC4)c1c23 | 73*
CN(C)c1ccc(/C=c2/sc3nnc(-c4ccccc4)n3c2=O)cc1 | 100
N#CC1=C(SCC(=O)N2CCOCC2)NC(=O)CC1c1ccccc1F (centres undefined) | 92
O=C(Nc1nc2ccccc2s1)c1ccccc1 | 101
O=C(Nc1ncccc1O)c1c(O)c2cccc3c2n(c1=O)CC3 | 104
SMILES | VACV E9 pol inh
CCOC(=O)c1c(C)c(C#N)c(N(C(C)=O)C(C)=O)n1-c1ccc(C)cc1 | 68
COc1ccc2cc3cc(C(=O)NCCN4CCN(c5ccccc5F)CC4)oc3nc2c1 | 96
Cn1ccnc1C(=O)c1cccs1 | 107
CC1(C)CC(N2COc3c(cc(Cl)c4cccnc34)C2)CC(C)(C)N1 | 92
CC[n+]1c(-c2ccccc2)c2cc(N)ccc2c2ccc(N)cc21 | 12*
COC(=O)[C@@]1(O)CC2OC1(C)n1c3ccccc3c3c4c(c5c6ccccc6n2c5c31)C(=O)NC4 (some centres undefined) | 98
CN(c1ccc(Cl)cc1)c1cc(=O)n(C)c2ccccc12 | 63*
CCSC1=C(C#N)C(=O)NC(/C=C/c2ccccc2)S1 (centres undefined) | 108
CCC(C(=O)O)n1nc(C)c2sc3ccccc3c2c1=O (centres undefined) | 102
CCN(CC)c1ncnc2c1[nH]c1ccc(C)cc12 | 100
CC(C)N1CCN(C(=O)c2ccco2)CC1 | 105
Cc1ccc(C)n1C(CC(=O)O)c1ccsc1 (centres undefined) | 73*
Cc1nn(C(CC(=O)O)C(=O)O)c(C)c1Cl (centres undefined) | 100
O=C(Cc1csc(Nc2ccc(Cl)cc2)n1)NCc1ccccc1 | 100
Brc1ccccc1[C@@H]1Nc2ccccc2[C@@H]2C=CC[C@@H]21 | 100
CCC(C)SCC(=O)N1CCc2ccccc21 (centres undefined) | 101
O=C(COC(=O)c1ccc(Br)o1)Nc1cccc2ccccc12 | 105
CC(C)(C)OC(=O)C[n+]1cccc(C(N)=O)c1 | 100
O=C(Nc1nnc(-c2ccc(Cl)cc2)s1)C1CCCCC1 | 98
COc1ccc(C2=NS(=O)(=O)N(C)C(C(=O)N3CCC(C(N)=O)CC3)=C2)cc1 | 70*
N#Cc1ccc(CSc2ccc(Cl)cc2)cc1 | 100
COc1ccc2nc(/N=C(\N)NC(=O)N3c4ccccc4Sc4ccccc43)nc(C)c2c1 | 100
CN=C1c2c(C)c3cc(OC)ccc3n2CCN1C | 50*
O=C1CSC(=S)N1/N=C/c1cccnc1 | 102
O=C1NC(=S)S/C1=C\c1ccccc1C(F)(F)F | 73
SMILES | VACV E9 pol inh
CCN1CCSc2ccc(C(=O)NC3CC3)cc21 | 96
O=C(O)c1cc(-c2ccco2)nc2ccc(Br)cc12 | 87
Cc1ccc(C(O)CN=Cc2c(O)ccc3ccccc23)cn1 (centres undefined) | 88
O=C1S/C(=C\c2cn(Cc3ccccc3)c3ccccc23)C(=O)N1CN1CCCCC1 | 100
CCOC(=O)C1CCCN(C(=O)CSc2ccc3ccccc3c2)C1 (centres undefined) | 94
CCN1CCc2c(sc(N)c2C(=O)OC)C1 | 105
Cc1ccc2cc(CCNC(=O)C3CC3)c(=O)[nH]c2c1 | 100
O=C(c1ccccc1)c1cnc(Nc2ccccc2)s1 | 92
CCN1CCN(C(c2cccs2)C(C)NC(=O)c2ccc(F)cc2)CC1 (centres undefined) | 100
O=C(O)c1ccc(C2Nc3ccccc3C3C=CCC32)cc1 (centres undefined) | 10*

High-throughput results from PubChem BioAssay.
